In ChEMBL document CHEMBL3433997, “St. Jude Leishmania screening dataset” (2016):
Values joined by “and” are separate entries in the source; they are usually repeats but may differ in a detail not shown here. Identical values can stand only once.

Legend:
Type in all cases: functional
[1] = target: Solute carrier family 2, facilitated glucose transporter member 1 (Homo sapiens) (UniProt P11166); test: ST_JUDE_LEISH: Cytotoxicity at 2uM final concentration against transgenic Leishmania Mexicana promastigotes LmGLUT1 that are glucose transport deficient and complemented with the human glucose transporter GLUT1. Activity is measured by DNA content using SYBR green in vitro
[2] = target: Hexose transporter 1 (Plasmodium falciparum) (UniProt O97467); test: ST_JUDE_LEISH: Cytotoxicity at 2uM final concentration against transgenic Leishmania Mexicana promastigotes LmPfHT that are glucose transport deficient and complemented with the Plasmodium falciparum hexose transporter. Activity is measured by DNA content using SYBR green in vitro
[3] = target: Glucose transporter (Leishmania mexicana) (UniProt O61059); test: ST_JUDE_LEISH: Cytotoxicity at 2uM final concentration against transgenic Leishmania Mexicana promastigotes LmGT2 that are glucose transport deficient and complemented with the L. Mexicana glucose transporter 2. Activity is measured by DNA content using SYBR green in vitro

Chain of Solute carrier family 2, facilitated glucose transporter member 1 (Homo sapiens) (P11166 whole entry): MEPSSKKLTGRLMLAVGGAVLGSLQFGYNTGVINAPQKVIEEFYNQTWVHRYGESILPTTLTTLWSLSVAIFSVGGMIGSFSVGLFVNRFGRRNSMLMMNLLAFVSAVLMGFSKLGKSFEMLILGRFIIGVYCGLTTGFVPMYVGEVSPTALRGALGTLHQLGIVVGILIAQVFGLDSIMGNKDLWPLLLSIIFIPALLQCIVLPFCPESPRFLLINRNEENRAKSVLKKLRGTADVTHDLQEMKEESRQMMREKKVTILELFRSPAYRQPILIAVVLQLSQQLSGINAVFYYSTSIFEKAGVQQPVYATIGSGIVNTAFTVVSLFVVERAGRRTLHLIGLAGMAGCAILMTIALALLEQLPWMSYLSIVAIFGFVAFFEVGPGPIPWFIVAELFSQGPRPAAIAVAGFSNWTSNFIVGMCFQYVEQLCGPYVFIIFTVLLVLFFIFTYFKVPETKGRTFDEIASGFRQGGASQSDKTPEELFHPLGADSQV

SMILES	inhibition [1]	inhibition [2]	inhibition [3]
Cc1cc(Nc2ccc(O)cc2)nc2cccc(O)c12	2.06%	0.79%	3.84%
c1ccc2[nH]c(-c3ccc(-c4ccc(CN5CCCCC5)cc4)s3)nc2c1	0.97%	0.62%	-0.34%
COc1ccc(-c2ccc(NC(=O)c3cccc(Cl)c3)cc2)cc1CNC(C)C	4.75%	5.52%	1.96%
Cc1ccc(F)cc1S(=O)(=O)NCC(C)c1ccc(NC(=O)Nc2cccc(F)c2)cc1 (stereo not drawn)	0.16%	1.6%	-0.29%
CN(c1ccc(NC(=O)Nc2cc(C(F)(F)F)ccc2F)cc1)c1ccnc(NCCN2CCCC2)n1	5.11%	4.8%	4.41%
COc1nc2c(CCN3CC[C@H](NCc4ccc5c(c4)NC(=O)CO5)[C@H](O)C3)c(Cl)cnc2cc1F	6.64%	7.74%	4.24%
Cc1cc(OCC2CCCO2)c2cc(NC(=O)C(=O)Nc3ccc4nc(C)cc(OCC5CCCO5)c4c3)ccc2n1 (stereo not drawn)	3.87%	3.62%	3.37%
c1ccc(C23NC(=Nc4nc5ccccc5[nH]4)NC2(c2ccccc2)NC(=Nc2nc4ccccc4[nH]2)N3)cc1 (stereo not drawn)	3.64%	3.18%	5.58%
O=C(Nc1ccc(C(=O)N2CCN(CCN3CCN(c4cccc(C(F)(F)F)c4)CC3)CC2)cc1)c1ccc(OC(F)(F)F)cc1	-1.35%	0.14%	-2.39%
CC(O)C(C)(CO)NCc1ccc2c3c(cccc13)-c1ccccc1-2 (stereo not drawn)	15.7%	11.2%	5.35%
COc1ccc(-c2ccc(NC(=O)c3ccccc3)cc2)cc1CN1CCCN(C)CC1	1.09%	-0.14%	-1.41%
CNC(=O)C(NC(=O)c1ccccc1C(=O)OC)c1ccccc1 (stereo not drawn)	1.77%	0.32%	-2.13%
CCOc1cc(CC)ccc1C1CCN(CCN2CCC(CNC(=O)c3ccc(-c4ccc(C#N)cc4)cc3)CC2)CC1	16.2%	13%	13.1%
Fc1ccc2[nH]c(-c3ccc(-c4ccc(CN5CCN(CCN6CCOCC6)CC5)cc4)s3)nc2c1	6.46%	2.96%	1.83%
Cc1cccc2nc(-c3ccc(-c4ccc(CN5CCCCC5)cc4)cc3)[nH]c12	19.2%	18.6%	10.2%
CC(C)(C)c1ccc(NC(=O)c2cccc(CN3CCCN(Cc4ccsc4)CC3)c2)cc1	5.17%	1.84%	1.41%

SMILES	inhibition [1]	inhibition [2]	inhibition [3]
CCNc1cc(C)nc(Nc2ccc(NC(=O)c3ccccc3)cc2)n1	6.94%	4.8%	3.79%
CCN(CC(C)O)C(=O)c1ccc(-c2ccc(-c3nc4cccc(C)c4[nH]3)cc2)cc1 (stereo not drawn)	6.07%	-2.57%	0.55%
Cc1nc2c(c(O)c1Cl)-c1ccc(Oc3cccc(C(F)(F)F)c3)cc1C2=O	2.13% and 1.44%	2.5% and 1.39%	1.75% and 2.09%
O=C1SC(=Cc2ccc(O)c(O)c2)C(=O)N1c1ccccc1	2.29%	2.56%	0.86%
CN1CCN(c2cc3c(cc2Br)CCN3C(=O)Nc2ccc(-c3cnc4ccccc4c3)cc2)CC1	107%	100%	109%
CCN(CC)CCN(Cc1ccc(-c2ccc(C(F)(F)F)cc2)cc1)C(=O)c1ccc(-c2ccc(NC(=O)OC)cc2C)cc1	29.9%	17.9%	10.1%
Cc1cnc(CN(Cc2ccc(-c3ccc(CNCCc4ccc(S(C)(=O)=O)cc4)cn3)cc2)C(=O)c2nn(-c3ccccc3)nc2C)cn1	5.03%	3.95%	4.81%
CS(=O)(=O)N(c1cccc(F)c1)c1cc(C(=O)N[C@@H](Cc2ccccc2)[C@H](O)CNCc2cccc(C(F)(F)F)c2)cc(N2CCCC2=O)c1	-2.34%	-1.22%	-0.57%
O=C(Nc1ccc(Cl)cc1C(=O)Nc1cccc(F)c1)c1ccc([N+](=O)[O-])cc1	0.5%	0.92%	1.58%
O=c1cc(NCCCNCc2cc3ccccc3s2)[nH]c2ccccc12	4.89%	6.01%	3.82%
CN1CCC(NCc2cccc(-c3nn(C)c4nc(NC5CCCC5)ncc34)c2)CC1	2.78%	1.84%	3.81%
COc1ccc(C2CC(=O)C3=C(C2)NC(C)=C(C(=O)OC(C)C)C3c2ccccc2F)cc1OC (stereo not drawn)	13.6%	2.16%	1.65%
NC(=O)c1cccc(Nc2nccc(Nc3ccc(Oc4ccc5ccccc5c4)cc3)n2)c1	5.67%	4.45%	0.97%
COc1ccc(Nc2nccc(NCCNC(=O)c3cc4ccccc4s3)n2)cc1	5.11%	3.59%	-0.64%
CCN(CCNC(=O)C1CCN(c2cc(-c3cccc(C)c3)ncn2)CC1)Cc1ccccc1	4.41%	3.37%	4.06%
